Data on 13 compounds can be found in PubChem BioAssay (NCI).

Molecules are shown by their SMILES. “And” between values parts separate entries of the source, which are not always exact repeats. Identical values can stand only once. Compounds without any hit were thinned out: in the full panel of roughly 83,000, 20% have a hit.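 Values shown are percent growth following 48 h exposure of cells in 96-well plates to a single concentration of compound; below 10 was considered active.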 A number with no mark means an inactive call. The source made the active and inactive calls.

Test systems include HT29 colon; SNB-75 CNS; SNB-19 CNS; PC-3 prostate; SK-MEL-5 melanoma.
Common to all, as to assay: NCI-60 one-dose screen, 48 h (100 = growth as untreated, 0 = no growth, -100 = all killed)
The subject of the next experiment is U251 CNS. To be noted: 10 µM unless noted.
In another experiment the test system is UACC-62 melanoma. To be noted: 10 µM unless noted.
The subject of a further experiment is LOX IMVI melanoma. Conditions: 10 µM unless noted.
In a further experiment the test system is SK-MEL-28 melanoma. Conditions: 10 µM unless noted.

For `Cc1cnc(N)s1`, the growth in the experiment on HT29 colon (10 µM unless noted) is 100%; in the experiment on SNB-75 CNS (10 µM unless noted) it was 71.5%; in the experiment with SNB-19 CNS (10 µM unless noted), 91.4%; in the experiment with U251 CNS, 95.5%; in the experiment with PC-3 prostate (10 µM unless noted), 88.9%; with SK-MEL-5 melanoma (10 µM unless noted) it was 97.5%. Besides, the values for the growth in the experiment with UACC-62 melanoma, in the experiment with LOX IMVI melanoma and in the experiment with SK-MEL-28 melanoma were 90.7%, 98.6% and 99.1%, respectively.

As to `CC1CC(O)CC(C)(C)C1.CC1CC(O)CC(C)(C)C1.CC1CC(O)CC(C)(C)C1.CC1CC(O)CC(C)(C)C1.[Ti]` (stereo not given), the growth in the experiment on HT29 colon (10 µM unless noted) was 97.2%; with SNB-75 CNS (10 µM unless noted) it was 113%; in the experiment with SNB-19 CNS (10 µM unless noted), 93.4%; with U251 CNS, 99.2%; with PC-3 prostate (10 µM unless noted), 90.4%; in the experiment with SK-MEL-5 melanoma (10 µM unless noted) it was 104%. The values for the growth in the experiment on UACC-62 melanoma, with LOX IMVI melanoma and with SK-MEL-28 melanoma were 76.2%, 106% and 118%, respectively.

Regarding `OCCSc1ccc(Cl)cc1`, the growth with HT29 colon (10 µM unless noted) is 104% and 88.1%; in the experiment on SNB-75 CNS (10 µM unless noted) it was 96.7% and 83%; in the experiment on SNB-19 CNS (10 µM unless noted) it was 118% and 94.6%; with U251 CNS, 102% and 96.6%; with PC-3 prostate (10 µM unless noted), 101% and 81.5%; with SK-MEL-5 melanoma (10 µM unless noted), 108% and 98.3%. In addition, the growth in the experiment with UACC-62 melanoma was 110% and 98.1%; in the experiment with LOX IMVI melanoma it was 98.4% and 101%; in the experiment on SK-MEL-28 melanoma, 121% and 93.3%.

On to `CN(C)CC(CN(C)C)C(O)c1ccccc1` (stereo not given), for which the growth is 100% with HT29 colon (10 µM unless noted); 94.5% in the experiment on SNB-75 CNS (10 µM unless noted); 109% in the experiment with SNB-19 CNS (10 µM unless noted); 99.5% with U251 CNS; 101% with PC-3 prostate (10 µM unless noted); 106% in the experiment with SK-MEL-5 melanoma (10 µM unless noted). The growth with UACC-62 melanoma is 106%; in the experiment with LOX IMVI melanoma, 97.8%; in the experiment on SK-MEL-28 melanoma, 105%.

With `CCOC(=O)CN1CCC(C(=O)OCC)CC1`, the growth in the experiment with HT29 colon (10 µM unless noted) was 104%; with SNB-75 CNS (10 µM unless noted), 106%; in the experiment on SNB-19 CNS (10 µM unless noted), 110%; in the experiment on U251 CNS, 107%; with PC-3 prostate (10 µM unless noted), 88.8%; with SK-MEL-5 melanoma (10 µM unless noted) it was 103%. Moreover, the growth in the experiment on UACC-62 melanoma was 94.6%; in the experiment on LOX IMVI melanoma, 99.3%; in the experiment with SK-MEL-28 melanoma it was 108%.

For `COC(=O)CCOc1ccccc1`, the growth in the experiment with HT29 colon (10 µM unless noted) was 97.9%; in the experiment with SNB-75 CNS (10 µM unless noted), 61.1%; in the experiment with SNB-19 CNS (10 µM unless noted), 99.5%; in the experiment with U251 CNS, 96%; in the experiment with PC-3 prostate (10 µM unless noted), 85.3%; in the experiment on SK-MEL-5 melanoma (10 µM unless noted), 95.5%. Further, the growth in the experiment on UACC-62 melanoma was 99%; in the experiment on LOX IMVI melanoma it was 91.3%; in the experiment on SK-MEL-28 melanoma it was 123%.

Regarding `O=[N+]([O-])c1ccc(NC(c2ccccc2)c2ccc3cccnc3c2O)cc1` (stereo not given), the growth with HT29 colon (10 µM unless noted) was 26%; with SNB-75 CNS (10 µM unless noted), 47.3%; in the experiment on SNB-19 CNS (10 µM unless noted) it was 21.2%; in the experiment with U251 CNS, 12.3%; in the experiment on PC-3 prostate (10 µM unless noted), 30.3%; with SK-MEL-5 melanoma (10 µM unless noted), -1.02% (active). Besides, the growth in the experiment with UACC-62 melanoma was -4.08% (active); in the experiment on LOX IMVI melanoma, 9.64% (active); with SK-MEL-28 melanoma it was 27.7%.

Regarding `CCOC(=O)C1=C(C)NC(C)=C(C(=O)OCC)C1`, the growth is 101% and 102% in the experiment on HT29 colon (10 µM unless noted); 83.1% and 76.6% in the experiment with SNB-75 CNS (10 µM unless noted); 99.5% in the experiment on SNB-19 CNS (10 µM unless noted); 104% and 91.2% in the experiment on U251 CNS; 82.4% and 104% in the experiment with PC-3 prostate (10 µM unless noted); 101% and 103% in the experiment with SK-MEL-5 melanoma (10 µM unless noted). The growth was 94.4% and 102% in the experiment with UACC-62 melanoma; 98.4% and 102% with LOX IMVI melanoma; 105% and 101% with SK-MEL-28 melanoma.

In the case of `COc1ccc(/C=N/Nc2nc3ccccc3s2)cc1`, the growth in the experiment with HT29 colon (10 µM unless noted) is 92.3%; with SNB-75 CNS (10 µM unless noted), 80.5%; with SNB-19 CNS (10 µM unless noted) it was 99%; in the experiment on U251 CNS, 85.9%; with PC-3 prostate (10 µM unless noted), 81.2%; in the experiment on SK-MEL-5 melanoma (10 µM unless noted), 91.6%. Further, the growth was 83% with UACC-62 melanoma, 95.4% with LOX IMVI melanoma and 99.2% in the experiment with SK-MEL-28 melanoma.

Regarding `CC1(C)CC(=O)NC1=O`, the growth was 99.8% in the experiment with HT29 colon (10 µM unless noted); 82% with SNB-75 CNS (10 µM unless noted); 101% in the experiment on SNB-19 CNS (10 µM unless noted); 101% with U251 CNS; 104% in the experiment with PC-3 prostate (10 µM unless noted); 100% in the experiment with SK-MEL-5 melanoma (10 µM unless noted). Moreover, the growth in the experiment with UACC-62 melanoma is 99.6%; in the experiment on LOX IMVI melanoma it was 95.9%; in the experiment with SK-MEL-28 melanoma it was 105%.

In the case of `CC(=O)c1cccc(OC(=O)c2ccccc2)c1`, the growth is 104% in the experiment on HT29 colon (10 µM unless noted); 101% with SNB-75 CNS (10 µM unless noted); 97.2% in the experiment with SNB-19 CNS (10 µM unless noted); 103% in the experiment with U251 CNS; 90.9% with PC-3 prostate (10 µM unless noted); 108% in the experiment on SK-MEL-5 melanoma (10 µM unless noted). For the same compound, the growth in the experiment with UACC-62 melanoma is 91.1%; in the experiment with LOX IMVI melanoma, 87.4%; with SK-MEL-28 melanoma, 92.1%.

For the compound `CS/C(=C\c1ccc(C(=O)c2ccc(C)cc2)n1C)S(C)=O` (stereo not given), the growth is 94% in the experiment on HT29 colon (10 µM); 81.2% with HT29 colon (100 µM); 96.1% in the experiment with SNB-75 CNS (10 µM); 100% in the experiment with SNB-75 CNS (100 µM); 91.3% in the experiment on SNB-19 CNS (10 µM); 77.5% in the experiment on SNB-19 CNS (100 µM). Moreover, the growth in the experiment with U251 CNS was 74.7% [100 µM]; in the experiment with PC-3 prostate (10 µM), 76.6%; with PC-3 prostate (100 µM), 71.1%; in the experiment with SK-MEL-5 melanoma (10 µM), 81.2%; in the experiment with SK-MEL-5 melanoma (100 µM), 36.5%; with LOX IMVI melanoma it was 99.4%.

`CSc1nc(N)c(N)c(N)n1`: the growth with HT29 colon (10 µM unless noted) is 88.8%; in the experiment on SNB-75 CNS (10 µM unless noted), 97.5%; with SNB-19 CNS (10 µM unless noted), 100%; in the experiment with U251 CNS, 95.8%; in the experiment with PC-3 prostate (10 µM unless noted), 71.4%; with SK-MEL-5 melanoma (10 µM unless noted), 101%. Further, the values for the growth in the experiment on UACC-62 melanoma, with LOX IMVI melanoma and with SK-MEL-28 melanoma were 101%, 101% and 113%, respectively.
